Rows were chosen to be rich in hits. Some 7.9% of all compounds tested hit in one or more screens of this group.
SW480 rereplic – DNA re-replication induction in SW480 cells | SW480 DNA re-replication, Hoechst DNA content imaging, 48 h | Potency, µM (doses to about 46.1 µM), without a hit: top-dose re-replication activation, hits mostly activators | 1.8% of 340,000 active | AID 624297; note: % of control where 0% means no effect; nearly all actives have a fitted effect of over 55% in size
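SW480 cells exposed to compounds for 48 hr at 37 C, 5% CO2, then Hoechst-stained 40 min. Nuclear DNA content imaged by fluorescence scanning (405 nm excitation, 500-530 nm emission); re-replication scored as increased high-intensity nuclei.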
HT1080 IDH1KD tx – HT-1080 IDH1 knockdown cell toxicity (counter line) | 2% of 360,000 active | Potency, µM (highest dose often 46.1 µM), for the others: at the highest dose activity, negative = toxicity, most hits filed as cytotoxic | HT-1080 IDH1 knockdown viability, ATP luminescence, 48 h;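 note: 0% = DMSO wells and -100% = cell-free medium wells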
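Knockdown cells (IDH1KD HT-1080) received compounds 2 h after plating at 750 cells/well and were kept 48 h at 37 °C in 5% FBS RPMI. A CellTiter-Glo luminescence read gave % activity for curve fitting.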
MCF10A rerep – inducers of DNA re-replication in MCF 10A breast cells | AID 624296 | 2.9% of 350,000 active | MCF 10A DNA re-replication, Hoechst nuclear intensity, 48 h | Potency, µM (series often up to 46.1 µM), for the others: at the highest dose activity, positive = re-replication, most hits filed as activators; note: % of control where 0% means no effect; nearly all actives have a fitted effect of over 50% in size
KB-3-1 tox – kills parental KB-3-1 adenocarcinoma cells; Potency, µM (series often up to 46.1 µM), actives largely listed as cytotoxic; KB-3-1 viability, CellTiter-Glo ATP luminescence, 72 h; AID 1347075; 1.4% of 400,000 active; note: % is set by controls: 0 for no effect and ±100 for the full control effect; nearly all actives have a fitted effect of over 60% in size
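Here the drug-naive KB-3-1 line serves as comparator for MDR sub-line selectivity; cells received compound titrations, 72 h at 37 °C, then CellTiter-Glo readout.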
HT1080-NT tox – kills 2HG-producing HT-1080-NT fibrosarcoma cells; 1.6% of 360,000 active; Potency, µM (highest dose often 46.1 µM), for inactives: at the top dose activity, negative = less viability, hits mostly cytotoxic; HT-1080-NT fibrosarcoma viability, CellTiter-Glo ATP luminescence, 48 h; AID 686970;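 note: NT is the 2HG producing partner of a matched IDH1 knockdown line; 0% = DMSO-treated cells and -100% = media-only wells without cells; nearly all actives have a fitted effect of over 55% in size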
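Read-out is CellTiter-Glo luminescence after 10 minutes at room temperature, following 48 hours' compound treatment of HT-1080-NT cells (750 cells/well, RPMI, 5% FBS, 37 degrees C).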
KB-V1 MDR tox – kills drug-selected multidrug resistant KB-V1 cells; KB-V1 MDR cells viability, CellTiter-Glo, 72 h; Potency, µM (series often up to 46.1 µM), actives largely listed as cytotoxic; 3.4% of 400,000 active; note: % is set by controls: 0 for no effect and ±100 for the full control effect; nearly all actives have a fitted effect of over 60% in size
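Readout: CellTiter-Glo luminescence, 10 min after addition. Cells: KB-V1 MDR subline, 72 h at 37 degrees C with compound. Analysis: corrected, normalized data fitted to concentration-effect curves.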
The depositor's hits bear a star; [ ] = another dose, or the depositor's remark. Calls come from the whole dose curve; as a rule, active = well fitted curve in the direction sought with a large enough effect; inconclusive = small, poorly fitted or top-dose-only effect, or another doubt; inactive = no such curve, though single readings can be large; an effect the other way counts as inactive or inconclusive. Potency is the fitted concentration of half-maximal effect.

Results for O=C(CSc1ccccc1)N1CCN(S(=O)(=O)c2ccccc2)CC1 ?
SW480 rereplic: -8.5%; HT1080 IDH1KD tx: -3.0%; MCF10A rerep: -3.3%; KB-3-1 tox: inactive; HT1080-NT tox: 10.5%; KB-V1 MDR tox: inactive

How did O=C(NNC(=O)c1cccc(S(=O)(=O)N2CCN(c3ccccc3)CC2)c1)c1ccc(Cl)cc1 do in these assays?
SW480 rereplic: -4.0%; HT1080 IDH1KD tx: 14.4%; MCF10A rerep: inconclusive; KB-3-1 tox: inactive; HT1080-NT tox: 1.0%; KB-V1 MDR tox: 16.4µM*

How did C[C@@H]1CN([C@@H](C)CO)C(=O)c2cc(NS(C)(=O)=O)ccc2O[C@H]1CN(C)Cc1ccc(Oc2ccccc2)cc1 do in these assays?
SW480 rereplic: -1.2%; HT1080 IDH1KD tx: -29.6%; MCF10A rerep: 6.7%; KB-3-1 tox: inactive; HT1080-NT tox: -27.3%; KB-V1 MDR tox: inactive

What do the screens show for `CCOc1ccc(NC(=O)CN2C(C(=O)OC)=C(c3ccccc3)c3cc(Cl)ccc3S2(=O)=O)cc1`?
KB-3-1 tox: inactive; KB-V1 MDR tox: inactive

What do the screens show for `Cc1ccc(-c2nc3ccccc3s2)cc1NC(=S)NC(=O)c1ccccc1`?
SW480 rereplic: 4.2%; HT1080 IDH1KD tx: -1.0%; MCF10A rerep: 13µM*; KB-3-1 tox: inactive; HT1080-NT tox: 1.7%; KB-V1 MDR tox: inactive

How did CCOC(=O)C1CCN(Cc2ccc(O)c3ncccc23)CC1 do in these assays?
SW480 rereplic: 0.92µM*; HT1080 IDH1KD tx: -29.7%; MCF10A rerep: 4.11µM*; KB-3-1 tox: 23.1µM*; HT1080-NT tox: inconclusive; KB-V1 MDR tox: 16.4µM*

How did CCc1c(C)sc(NC(=O)c2cc(-c3ccc(O)cc3)on2)c1C#N do in these assays?
SW480 rereplic: 14.6µM*; HT1080 IDH1KD tx: -5.3%; MCF10A rerep: 11.6µM*; KB-3-1 tox: inactive; HT1080-NT tox: 1.9%; KB-V1 MDR tox: inactive

What do the screens show for `CC1CCN(CC(=O)NNC(=O)c2cccc(Br)c2)CC1`?
SW480 rereplic: -18.9%; HT1080 IDH1KD tx: -5.0%; MCF10A rerep: -18.9%; KB-3-1 tox: inactive; HT1080-NT tox: -6.4%; KB-V1 MDR tox: inactive

What do the screens show for `CN1C(=O)OC2(C)CCc3ccccc3C12C` (configuration not stated)?
SW480 rereplic: -8.4%; HT1080 IDH1KD tx: -3.2%; MCF10A rerep: -6.2%; KB-3-1 tox: inactive; HT1080-NT tox: 9.5%; KB-V1 MDR tox: inactive

How did CC(C)(C)[C@]1(O)CCN2CC3c4ccccc4CCc4cccc(c43)[C@@H]2C1 (some centres not stated) do in these assays?
SW480 rereplic: 14.9%; MCF10A rerep: 26.7%

How did Cc1cc(-n2c(C)c3c(C)nnc(C)c3c2C)ccc1N do in these assays?
SW480 rereplic: inconclusive; HT1080 IDH1KD tx: -1.8%; MCF10A rerep: 20.6µM*; KB-3-1 tox: inactive; HT1080-NT tox: 2.5%; KB-V1 MDR tox: inactive

What do the screens show for `Cc1ccccc1-c1cc2nc(NCCCN(C)C)n(C)c(=O)c2s1`?
HT1080 IDH1KD tx: inconclusive; KB-3-1 tox: inactive; HT1080-NT tox: inconclusive; KB-V1 MDR tox: inactive

Results for CC(=O)N1N=C(c2cccc([N+](=O)[O-])c2)OC1c1ccc(Cl)cc1Cl (configuration not stated) ?
SW480 rereplic: -1.7%; HT1080 IDH1KD tx: -0.1%; MCF10A rerep: inconclusive; KB-3-1 tox: inactive; HT1080-NT tox: -10.5%; KB-V1 MDR tox: 20.6µM*

How did COc1cc(CNCCc2ccc(S(N)(=O)=O)cc2)ccc1OCC(=O)NC1CCCCC1 do in these assays?
SW480 rereplic: -0.9%; HT1080 IDH1KD tx: 4.6%; MCF10A rerep: inconclusive; KB-3-1 tox: inconclusive; HT1080-NT tox: 7.0%; KB-V1 MDR tox: inconclusive

Results for O=C(CSc1nnc(NC(=O)c2ccco2)s1)Nc1cccc(F)c1 ?
SW480 rereplic: 0.6%; HT1080 IDH1KD tx: 9.1%; MCF10A rerep: 0.7%; KB-3-1 tox: inactive; HT1080-NT tox: 3.5%; KB-V1 MDR tox: inactive

Results for NC(Cc1ccccc1)c1csc(NC(=O)c2cccc(OC(F)(F)F)c2)n1 (configuration not stated) ?
HT1080 IDH1KD tx: inconclusive; KB-3-1 tox: inconclusive; HT1080-NT tox: 14.6µM*; KB-V1 MDR tox: inconclusive

What do the screens show for `O=S(=O)(c1ccccc1Cl)N1CCCC1c1nc(-c2cccc(Cl)c2)no1` (configuration not stated)?
SW480 rereplic: -3.5%; HT1080 IDH1KD tx: -14.3%; MCF10A rerep: 8.5%; KB-3-1 tox: inactive; HT1080-NT tox: -13.4%; KB-V1 MDR tox: inconclusive

How did COc1cc2[nH]cc(C(=O)NCc3cccs3)c(=O)c2cc1OC do in these assays?
SW480 rereplic: 1.9%; HT1080 IDH1KD tx: inconclusive; MCF10A rerep: -1.8%; KB-3-1 tox: inactive; HT1080-NT tox: 20µM*; KB-V1 MDR tox: inactive

Results for N#CC1=C(N)NC(=S)C(C(N)=O)C1c1ccccc1F (configuration not stated) ?
SW480 rereplic: 20.6µM*; HT1080 IDH1KD tx: inconclusive; MCF10A rerep: inconclusive; KB-3-1 tox: inactive; HT1080-NT tox: -26.7%; KB-V1 MDR tox: inactive

How did CN(C)c1ncnc2c1ncn2-c1ccccc1 do in these assays?
SW480 rereplic: 3.8%; HT1080 IDH1KD tx: -4.1%; MCF10A rerep: -0.4%; KB-3-1 tox: inactive; HT1080-NT tox: -1.0%; KB-V1 MDR tox: inconclusive

How did OC[C@@H]1CN(Cc2ccccc2)C[C@H](n2cnc3c(NC4CC4)ncnc32)O1 do in these assays?
HT1080 IDH1KD tx: 21.4%; KB-3-1 tox: inactive; HT1080-NT tox: 13.1%; KB-V1 MDR tox: inactive

What do the screens show for `O=C(NC(CSCc1ccccc1)C(=O)N/N=C/c1ccc(O)cc1O)c1ccc([N+](=O)[O-])cc1` (configuration not stated)?
SW480 rereplic: inconclusive; HT1080 IDH1KD tx: 0.891µM*; MCF10A rerep: 14.4%; KB-3-1 tox: inconclusive; HT1080-NT tox: 2.82µM*; KB-V1 MDR tox: inactive

How did CC(C)c1onc(C(=O)Nc2cccnc2Cl)c1[N+](=O)[O-] do in these assays?
SW480 rereplic: inconclusive; HT1080 IDH1KD tx: 2.4%; MCF10A rerep: 6.7%; KB-3-1 tox: inactive; HT1080-NT tox: 10.1%; KB-V1 MDR tox: inactive

What do the screens show for `Cc1cccc(NC(=O)CCC(=O)N2CCOCC2)n1`?
SW480 rereplic: 8.2%; HT1080 IDH1KD tx: 6.3%; MCF10A rerep: -3.1%; KB-3-1 tox: inactive; HT1080-NT tox: 11.6%; KB-V1 MDR tox: inactive

How did CN1CCN(C(=O)c2ccc(N(Cc3ccc(Cl)cc3)S(C)(=O)=O)cc2)CC1 do in these assays?
SW480 rereplic: inconclusive; HT1080 IDH1KD tx: -0.4%[9.24 µM]; MCF10A rerep: 5.8µM*; KB-3-1 tox: inactive; HT1080-NT tox: -20.8%; KB-V1 MDR tox: inactive

What do the screens show for `O=C(c1ccc2c(c1)OCCO2)C1CCN(S(=O)(=O)c2ccccc2F)CC1`?
SW480 rereplic: 0.4%; HT1080 IDH1KD tx: inconclusive; MCF10A rerep: 0.7%; KB-3-1 tox: inactive; HT1080-NT tox: -9.0%; KB-V1 MDR tox: 23.1µM*

Screens: PubChem BioAssay, National Center for Advancing Translational Sciences (NCATS)
